Measurements taken from PubChem BioAssay AID1745853 (National Center for Advancing Translational Sciences (NCATS), 2022).
Out of some 25,000 compounds screened, about 970 (3.9%) were called active. About 8% were inconclusive and are not listed. The rule behind the calls is not given here. This excerpt belongs to a sample that is enriched for actives.

What was measured:
Assay in all cases: Primary Screen for Target Class Profiling of Small Molecule Inhibitors of Methyltransferases
[1] = target: Catechol O-methyltransferase (Homo sapiens) (UniProt P21964); settings: purified enzyme, MTase-Glo SAH luminescence; activity change, negative = inhibition: at 40 µM, stronger effect = lower value; outcome: 40 uM
Sequence of Catechol O-methyltransferase (Homo sapiens) (P21964 whole entry, looked up): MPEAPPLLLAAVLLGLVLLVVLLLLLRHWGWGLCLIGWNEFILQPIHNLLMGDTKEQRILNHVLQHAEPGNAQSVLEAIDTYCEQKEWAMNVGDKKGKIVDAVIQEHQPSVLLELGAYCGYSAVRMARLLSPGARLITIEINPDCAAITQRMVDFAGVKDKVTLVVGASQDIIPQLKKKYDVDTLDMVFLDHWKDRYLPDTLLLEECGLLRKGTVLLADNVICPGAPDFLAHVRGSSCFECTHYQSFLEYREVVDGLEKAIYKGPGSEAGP
Method in brief: (§1)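 Each enzyme was assayed with SAM and its substrate. SAH formation detected by MTase-Glo luminescence; single-point 40 uM screen[…].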

[2] = target: Glycine N-methyltransferase (Homo sapiens) (UniProt Q14749); settings: purified enzyme, MTase-Glo SAH luminescence; measured here: GNMT inhibition; at 40 µM; stronger effect = lower value
Sequence of Glycine N-methyltransferase (Homo sapiens) (Q14749 whole entry, looked up): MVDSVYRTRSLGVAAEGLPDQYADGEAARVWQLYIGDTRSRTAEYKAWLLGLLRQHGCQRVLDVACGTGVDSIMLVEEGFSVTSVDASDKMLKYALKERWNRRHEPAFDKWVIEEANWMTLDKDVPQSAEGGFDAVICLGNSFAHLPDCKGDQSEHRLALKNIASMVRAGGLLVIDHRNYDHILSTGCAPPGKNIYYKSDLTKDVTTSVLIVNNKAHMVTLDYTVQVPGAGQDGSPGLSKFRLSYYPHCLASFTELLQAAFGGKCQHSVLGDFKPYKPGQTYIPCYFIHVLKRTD
Method in brief: as §1

[3] = target: Guanidinoacetate N-methyltransferase (Homo sapiens) (UniProt Q14353); settings: purified enzyme, MTase-Glo SAH luminescence; measured here: GAMT inhibition; at 40 µM; stronger effect = lower value
Method in brief: as §1

[4] = target: Histamine N-methyltransferase (Homo sapiens) (UniProt P50135); settings: purified enzyme, MTase-Glo SAH luminescence; measured here: HNMT inhibition; at 40 µM; stronger effect = lower value
Sequence of Histamine N-methyltransferase (Homo sapiens) (P50135 whole entry, looked up): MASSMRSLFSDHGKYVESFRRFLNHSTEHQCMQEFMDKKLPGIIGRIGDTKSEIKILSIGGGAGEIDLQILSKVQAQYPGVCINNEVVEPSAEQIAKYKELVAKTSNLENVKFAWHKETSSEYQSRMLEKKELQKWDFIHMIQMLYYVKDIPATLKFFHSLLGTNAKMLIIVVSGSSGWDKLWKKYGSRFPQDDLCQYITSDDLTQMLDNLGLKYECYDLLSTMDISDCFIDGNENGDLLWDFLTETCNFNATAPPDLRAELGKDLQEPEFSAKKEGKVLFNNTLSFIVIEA
Method in brief: as §1

[5] = target: Nicotinamide N-methyltransferase (Homo sapiens) (UniProt P40261); settings: purified enzyme, MTase-Glo SAH luminescence; measured here: NNMT inhibition; at 40 µM; stronger effect = lower value
Sequence of Nicotinamide N-methyltransferase (Homo sapiens) (P40261 whole entry, looked up): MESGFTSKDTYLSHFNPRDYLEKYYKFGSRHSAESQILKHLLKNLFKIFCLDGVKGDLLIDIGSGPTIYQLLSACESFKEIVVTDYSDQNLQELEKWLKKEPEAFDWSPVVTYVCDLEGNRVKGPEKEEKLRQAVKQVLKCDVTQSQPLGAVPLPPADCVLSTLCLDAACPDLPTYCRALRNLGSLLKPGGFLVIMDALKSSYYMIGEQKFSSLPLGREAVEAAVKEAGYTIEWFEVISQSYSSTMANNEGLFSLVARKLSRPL
Method in brief: as §1

[6] = target: Phenylethanolamine N-methyltransferase (Homo sapiens) (UniProt P11086); settings: purified enzyme, MTase-Glo SAH luminescence; measured here: PNMT inhibition; at 40 µM; stronger effect = lower value
Sequence of Phenylethanolamine N-methyltransferase (Homo sapiens) (P11086 whole entry, looked up): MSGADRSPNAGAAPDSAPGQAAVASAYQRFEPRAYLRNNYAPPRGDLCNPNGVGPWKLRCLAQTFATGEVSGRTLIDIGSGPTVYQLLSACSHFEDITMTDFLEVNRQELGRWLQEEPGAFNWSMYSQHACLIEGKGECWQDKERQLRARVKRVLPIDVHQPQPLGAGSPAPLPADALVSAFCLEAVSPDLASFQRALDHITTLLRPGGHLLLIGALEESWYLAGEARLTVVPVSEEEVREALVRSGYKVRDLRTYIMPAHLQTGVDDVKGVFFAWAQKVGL
Method in brief: as §1
% is set by controls: 0 for no effect and ±100 for the full control effect.

## NCCCC(=O)N1CCN(C2CCNCC2)C(=O)C1
[1]
  activity change, negative = inhibition: -0.26% (inactive)
[2]
  activity change, negative = inhibition: -0.497%
[3]
  activity change, negative = inhibition: -3.99%
[4]
  activity change, negative = inhibition: 1.59%
[5]
  activity change, negative = inhibition: -1.96%
[6]
  activity change, negative = inhibition: 0.025%

## O=c1c2ccccc2n2c(=O)n(Cc3cccc(F)c3)nc2n1CCc1ccccc1
[1]
  activity change, negative = inhibition: -1.7% (inactive)
[2]
  activity change, negative = inhibition: -7.42%
[3]
  activity change, negative = inhibition: -7.2%
[4]
  activity change, negative = inhibition: 8.21%
[5]
  activity change, negative = inhibition: -7.17%
[6]
  activity change, negative = inhibition: -9.52%

## COc1ccccc1CN[C@H]1[C@H](O)[C@@H](N2CCN(c3ccccc3OC)CC2)[C@@H]2OC[C@H]1O2
[1]
  activity change, negative = inhibition: 1.34% (inactive)
[2]
  activity change, negative = inhibition: -1.49%
[3]
  activity change, negative = inhibition: -8.26%
[4]
  activity change, negative = inhibition: 2.36%
[5]
  activity change, negative = inhibition: -0.669%
[6]
  activity change, negative = inhibition: 2.62%

## COc1cc(NC(=O)Nc2cccc(CNC(=O)O[C@H]3CCOC3)c2)ccc1-c1cnco1
[1]
  activity change, negative = inhibition: -2.73% (active)
[2]
  activity change, negative = inhibition: -16.2%
[3]
  activity change, negative = inhibition: 1.61%
[4]
  activity change, negative = inhibition: -89.1%
[5]
  activity change, negative = inhibition: -22.8%
[6]
  activity change, negative = inhibition: -6.4%

## Cc1cccc(NC(=O)CSc2nnc3n(CC(C)C)c(=O)c4ccc(C(=O)NC(C)C)cc4n23)c1
[1]
  activity change, negative = inhibition: 2.32% (inactive)
[2]
  activity change, negative = inhibition: 0.335%
[3]
  activity change, negative = inhibition: 4.37%
[4]
  activity change, negative = inhibition: 4.71%
[5]
  activity change, negative = inhibition: -3.04%
[6]
  activity change, negative = inhibition: 1.77%

## COc1ccc(C(=O)N2CCC3(CC2)CCC(O)(CN(C)C)CC3)cc1OC
[1]
  activity change, negative = inhibition: 2.82% (inactive)
[2]
  activity change, negative = inhibition: -0.206%
[3]
  activity change, negative = inhibition: -1.89%
[4]
  activity change, negative = inhibition: -18.9%
[5]
  activity change, negative = inhibition: -5.54%
[6]
  activity change, negative = inhibition: -1.06%

## C/C=C\NC(=O)C1NC(=O)C(CC(N)=O)NC(=O)C(NC(=O)C(=O)C(C)CC)Cc2ccc(O)c(c2)-c2cccc3c2NC(=O)C3(O)C1O (stereo not given)
[1]
  activity change, negative = inhibition: -7.46% (inactive)
[2]
  activity change, negative = inhibition: -2.05%
[3]
  activity change, negative = inhibition: -15.1%
[4]
  activity change, negative = inhibition: -0.643%
[5]
  activity change, negative = inhibition: -26.2%
[6]
  activity change, negative = inhibition: -2.58%

## Cc1cccc(-c2nnn3c2nc(N2CCC(C)CC2)c2ccccc23)c1
[1]
  activity change, negative = inhibition: -0.09% (inactive)
[2]
  activity change, negative = inhibition: -5.45%
[3]
  activity change, negative = inhibition: 0.818%
[4]
  activity change, negative = inhibition: 1.53%
[5]
  activity change, negative = inhibition: -1.89%
[6]
  activity change, negative = inhibition: -5.11%

## O=C(C1CC1)N1CCn2c(nn(-c3ccc(F)cc3)c2=O)C1
[1]
  activity change, negative = inhibition: -5% (inactive)
[2]
  activity change, negative = inhibition: -3.41%
[3]
  activity change, negative = inhibition: -8.31%
[4]
  activity change, negative = inhibition: -2.04%
[5]
  activity change, negative = inhibition: -9.2%
[6]
  activity change, negative = inhibition: -5.36%

## Cc1ccc(OCCC2CCN(C(=O)Cn3cnc4c3c(=O)n(C)c(=O)n4C)C2)cc1 (stereo not given)
[1]
  activity change, negative = inhibition: -5.48% (inactive)
[2]
  activity change, negative = inhibition: -7.34%
[3]
  activity change, negative = inhibition: -5.09%
[4]
  activity change, negative = inhibition: -2.32%
[5]
  activity change, negative = inhibition: -21%
[6]
  activity change, negative = inhibition: -7.16%

## CC(C)CCN1CC2(CCCN(C(=O)c3ccn(C)c(=O)c3)C2)CCC1=O (stereo not given)
[1]
  activity change, negative = inhibition: -31.2% (active)
[2]
  activity change, negative = inhibition: -57.8%
[3]
  activity change, negative = inhibition: -45.1%
[4]
  activity change, negative = inhibition: -13.3%
[5]
  activity change, negative = inhibition: -17.7%
[6]
  activity change, negative = inhibition: -27%

## CC(C)c1nccn1CCCNc1nc(-c2ccncc2)nc2c1cnn2C
[1]
  activity change, negative = inhibition: -44.5% (active)
[2]
  activity change, negative = inhibition: -59.1%
[3]
  activity change, negative = inhibition: -50.1%
[4]
  activity change, negative = inhibition: -86%
[5]
  activity change, negative = inhibition: -53%
[6]
  activity change, negative = inhibition: -25.5%

## CC(=O)c1ccc2c(c1)[C@H](NC(=O)c1ccc(F)c(Cl)c1)[C@H](O)C(C)(C)O2
[1]
  activity change, negative = inhibition: -7.4% (inactive)
[2]
  activity change, negative = inhibition: -1.85%
[3]
  activity change, negative = inhibition: -7.24%
[4]
  activity change, negative = inhibition: -2.99%
[5]
  activity change, negative = inhibition: -18.7%
[6]
  activity change, negative = inhibition: -13.1%

## C=C1C(=O)O[C@@H]2[C@H]1CC[C@H](C)[C@]1(CCC(=O)O1)C2(C)O (stereo not given in full)
[1]
  activity change, negative = inhibition: -16.8% (inactive)
[2]
  activity change, negative = inhibition: 0%
[3]
  activity change, negative = inhibition: 7.54%
[4]
  activity change, negative = inhibition: 11.3%
[5]
  activity change, negative = inhibition: -3.81%
[6]
  activity change, negative = inhibition: 5.47%

## CC(C)CCn1c(=O)c2ccccc2n2c(CCC(=O)NCCc3ccccc3)nnc12
[1]
  activity change, negative = inhibition: 3.9% (inactive)
[2]
  activity change, negative = inhibition: -7.17%
[3]
  activity change, negative = inhibition: 0%
[4]
  activity change, negative = inhibition: 6.82%
[5]
  activity change, negative = inhibition: -15%
[6]
  activity change, negative = inhibition: 0.405%

## C=C(C)Cn1c(=O)[nH]c2ccccc21
[1]
  activity change, negative = inhibition: 7.05% (inactive)
[2]
  activity change, negative = inhibition: -1.89%
[3]
  activity change, negative = inhibition: 0%
[4]
  activity change, negative = inhibition: 7.74%
[5]
  activity change, negative = inhibition: 13.6%
[6]
  activity change, negative = inhibition: 4.12%

## CCOc1ccc(CNC(=O)c2cc3n(n2)CC(C)(C(=O)NCc2ccc(F)cc2)N(C)C3=O)cc1OC (stereo not given)
[1]
  activity change, negative = inhibition: 1.84% (inactive)
[2]
  activity change, negative = inhibition: 2.33%
[3]
  activity change, negative = inhibition: -5.76%
[4]
  activity change, negative = inhibition: -2.91%
[5]
  activity change, negative = inhibition: 3.94%
[6]
  activity change, negative = inhibition: 6.92%

## COc1cccc(-c2ccc(C(=O)NCCN[S+](=O)([O-])c3cccs3)cc2)c1
[1]
  activity change, negative = inhibition: 1.95% (inactive)
[2]
  activity change, negative = inhibition: -8.51%
[3]
  activity change, negative = inhibition: -1.67%
[4]
  activity change, negative = inhibition: -4.59%
[5]
  activity change, negative = inhibition: -5.98%
[6]
  activity change, negative = inhibition: -13%

## COCCn1c(=O)c(C(=O)N2CCN(C(C)=O)CC2)nc2cccnc21
[1]
  activity change, negative = inhibition: -9.78% (inactive)
[2]
  activity change, negative = inhibition: -6.01%
[3]
  activity change, negative = inhibition: -10.4%
[4]
  activity change, negative = inhibition: -3.36%
[5]
  activity change, negative = inhibition: -14%
[6]
  activity change, negative = inhibition: -5.78%

## CC1(C=O)CC[C@]2(C(=O)O[C@@H]3O[C@H](CO)[C@@H](O)[C@H](O)[C@H]3O)CC[C@]3(C)C(=CCC4[C@@]5(C)C[C@H](O)[C@H](O[C@@H]6OC[C@@H](O)[C@H](O)[C@H]6O)[C@@](C)(CO)C5CC[C@]43C)C2C1 (stereo not given in full)
[1]
  activity change, negative = inhibition: -12.2% (inactive)
[2]
  activity change, negative = inhibition: -0.721%
[3]
  activity change, negative = inhibition: -3.55%
[4]
  activity change, negative = inhibition: -5.71%
[5]
  activity change, negative = inhibition: -15.1%
[6]
  activity change, negative = inhibition: 2.58%

## CC1CC(O)/C=C/C(O)/C=C\C(=O)O1 (stereo not given)
[1]
  activity change, negative = inhibition: -1.4% (inactive)
[2]
  activity change, negative = inhibition: 0.769%
[3]
  activity change, negative = inhibition: 10.1%
[4]
  activity change, negative = inhibition: 9.33%
[5]
  activity change, negative = inhibition: -2.16%
[6]
  activity change, negative = inhibition: 5.9%

## Cc1cccc(CCNC(=O)c2cc3n(n2)CC(C)(C(=O)NCc2ccccc2)N(C)C3=O)c1 (stereo not given)
[1]
  activity change, negative = inhibition: 0.858% (inactive)
[2]
  activity change, negative = inhibition: 3.01%
[3]
  activity change, negative = inhibition: 0.251%
[4]
  activity change, negative = inhibition: 3.89%
[5]
  activity change, negative = inhibition: 3.49%
[6]
  activity change, negative = inhibition: 1.3%

## CCOc1ccccc1CN1CCC(Cc2nc(-c3cccnc3)n[nH]2)C1 (stereo not given)
[1]
  activity change, negative = inhibition: -5.67% (active)
[2]
  activity change, negative = inhibition: -4.21%
[3]
  activity change, negative = inhibition: -1.54%
[4]
  activity change, negative = inhibition: -56.9%
[5]
  activity change, negative = inhibition: -49.4%
[6]
  activity change, negative = inhibition: -12.9%

## O=C(/C=C/c1ccc(CN(CCO)CCc2c[nH]c3ccccc23)cc1)NO
[1]
  activity change, negative = inhibition: 19.6% (active)
[2]
  activity change, negative = inhibition: -17.2%
[4]
  activity change, negative = inhibition: -68.8%
[5]
  activity change, negative = inhibition: -31%
[6]
  activity change, negative = inhibition: 12.3%

## CC(C)Cn1c(=O)c2ccccc2n2c(=O)n(Cc3ccccc3)nc12
[1]
  activity change, negative = inhibition: 2.82% (inactive)
[2]
  activity change, negative = inhibition: -1.72%
[3]
  activity change, negative = inhibition: 0%
[4]
  activity change, negative = inhibition: 6.83%
[5]
  activity change, negative = inhibition: -9.64%
[6]
  activity change, negative = inhibition: 0.863%

## Cc1c(NS(=O)(=O)c2cccc3c2C(=O)c2ccccc2C3=O)c(=O)n(-c2ccccc2)n1C
[1]
  activity change, negative = inhibition: -6.91% (inactive)
[2]
  activity change, negative = inhibition: -20.9%
[3]
  activity change, negative = inhibition: 3.01%
[4]
  activity change, negative = inhibition: -5.26%
[5]
  activity change, negative = inhibition: -8.5%
[6]
  activity change, negative = inhibition: -27%
